Results from PubChem BioAssay AID641 (Vanderbilt High Throughput Screening Facility, 2007).
About 3,400 (5.9%) of roughly 58,000 compounds were called active. Shown is part of a subset that was picked to be rich in actives. Unmarked numbers belong to inactive results.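 Rule for the calls: active = luminescence count or its row- and column-corrected plate score outside the 99.7% band of the plate's sample wells, on either side; inactive = the rest.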

Target: D(1A) dopamine receptor (Homo sapiens) (UniProt P21728)
Sequence (P21728 whole entry, looked up): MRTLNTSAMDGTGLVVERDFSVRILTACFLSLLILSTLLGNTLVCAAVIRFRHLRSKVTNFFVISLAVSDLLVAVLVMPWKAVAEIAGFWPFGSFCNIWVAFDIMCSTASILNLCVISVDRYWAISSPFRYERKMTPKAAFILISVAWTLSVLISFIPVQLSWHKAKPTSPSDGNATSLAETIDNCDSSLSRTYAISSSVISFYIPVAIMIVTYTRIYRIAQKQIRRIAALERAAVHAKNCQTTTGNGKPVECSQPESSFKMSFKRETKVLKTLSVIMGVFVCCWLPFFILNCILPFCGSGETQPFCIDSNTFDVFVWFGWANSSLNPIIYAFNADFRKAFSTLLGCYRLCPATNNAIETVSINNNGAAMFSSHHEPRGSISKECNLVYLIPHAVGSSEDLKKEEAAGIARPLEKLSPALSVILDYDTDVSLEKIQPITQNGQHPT
Assay: D1 CRE-luciferase signal change, two-sided – cell-based, HEK293 D1, dopamine EC30, D1 allosteric modulator project, primary screen (AID 641)
Conditions: dopamine EC30 potentiation, at 10 µM, actives deviate in either direction

Row | SMILES | B-score
1 | C=Cn1ccnc1P(=S)(c1cc(N(CC)CC)ns1)c1nccn1C=C | -0.0508
2 | CCOP(=S)(OCC)SCOC(=O)NCC(=O)OC | 1.46
3 | CCCC(C)n1[nH]c(=O)c2c1NC(=O)CSC2c1ccc(OC)c(OC)c1 (stereo not given) | 0.346
4 | CCOC(=O)C(O)(c1ccc(N)c(OC)c1)C(F)(F)F (stereo not given) | -4.69 (active)
5 | CCN(CC)CCOC(=O)c1cc2cc(COC)ccc2o1 | 0.407
6 | CCC(=NCc1ccco1)c1c(O)n(Cc2ccccc2)c(=O)[nH]c1=O | 10.9 (active)
7 | CCOC(=O)C(O)(c1ccc(NC(=O)c2ccco2)c(OC)c1)C(F)(F)F (stereo not given) | 0.817
8 | CC(=C1C(=O)c2ccccc2C1=O)N1CCN(CCN=Cc2c(O)n(C)c(=O)n(C)c2=O)CC1 | -0.0144
9 | Cc1ccc2c(c1)C1CN(C)CCC1N2C(=O)Cn1nnc(-c2ccccc2F)n1 (stereo not given) | -3.16 (active)
10 | CCCCCCN=C(CC)c1c(O)n(CCCC)c(=O)[nH]c1=O | 2.24
11 | CCc1cccc2c(C#N)cn(CC(=O)N3CCOCC3)c12 | -1.07
12 | CCC(=NCCCO)c1c(O)n(-c2ccc(OC)cc2)c(=O)[nH]c1=O | -0.508
13 | Cc1cc(N2C(=O)C3CCCN3C2c2ccc(Cl)c(Cl)c2)no1 (stereo not given) | 1.04
14 | N[C@@H](Cc1c[nH]c2ccccc12)c1nnc(SCc2c(F)cccc2Cl)o1 | -0.133
15 | CC(=NC1CCN(Cc2ccccc2)CC1)c1c(O)n(C)c(=O)n(C)c1=O | 0.191
